“And” between values parts separate entries of the source, which are not always exact repeats. Identical values can stand only once. The whole screen tested about 350,000 compounds, of which about 6,000 (1.7%) were called active. Inconclusive results (about 5%) are left out. No stated cut-off is given here; in the data, active means CPE inhibition above about 20% (passing the limit was not always enough); inconclusive means no clear call, values can overlap the other calls; tested in BHK-21 cells. The entries come from a sample that favours actives as a whole.
Experiment: protection of cells from dengue 2 killing – plate reader, single concentration, primary screen (AID 651640);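 further: 0% = median of neutral control wells and 100% = median of positive control wells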
Conditions: DENV2-infected cells, cytopathic effect rescue, at 9.99 µM, stronger effect = higher value
In the case of `CC(C)(C)OC(=O)C[C@@H]1C/C=C\C[C@@H](CC(=O)N[C@H](CO)Cc2ccccc2)C(=O)NCCOC1=O`, the CPE inhibition is reported as -7.88% (inactive).
With `C[C@H](NC(=O)N(C)C[C@@H]1OCc2ccccc2-c2ccccc2C(=O)N([C@H](C)CO)C[C@@H]1C)c1ccccc1` the CPE inhibition was 3.49% (inactive).
In the case of `C[C@H](CO)N1C[C@H](C)[C@H](CN(C)C)Oc2ncc(/C=C/c3ccccc3)cc2C1=O`, the CPE inhibition is reported as -2.89% (inactive) and -2.09% (inactive).
For `C[C@H](CO)N1C[C@H](C)[C@H](CN(C)S(C)(=O)=O)Oc2ccc(NC(=O)c3ccncc3)cc2CC1=O`, the CPE inhibition was -1.49% (inactive).
With `Cc1ccc(-c2ccc(CN3C(C)C(=O)N(Cc4cn(CCC5OCCCO5)nn4)CCS3(=O)=O)cc2)cc1` (stereo unspecified) the CPE inhibition was 86.5% (active).
In the case of `C/C=C/c1ccc2c(c1)O[C@H](CN(C)C(C)=O)[C@H](C)CN([C@H](C)CO)S2(=O)=O`, the CPE inhibition is reported as -7.9% (inactive).
In the case of `O=C(CCC(=O)c1ccccc1)NCc1cccc(C(F)(F)F)c1`, the CPE inhibition is reported as -5.25% (inactive).
For `C[C@@H]1CN([C@H](C)CO)S(=O)(=O)c2ccc(C3=CCCC3)cc2O[C@H]1CN(C)C(=O)Nc1ccc2c(c1)OCO2`, the CPE inhibition was 21.4% (active).
For `CCOC(=O)N1CCN(Cc2nc3cc(NC(=O)CC)ccc3n2CC)CC1`, the CPE inhibition was 38.6% (active).
In the case of `CCCNC(=O)N1CC2(C1)[C@H](c1ccccc1)[C@@H](CO)N2Cc1cccc(Cl)c1`, the CPE inhibition is reported as -0.258% (inactive).
In the case of `CCCNC(=O)N1C[C@@H](O)COC[C@@H]2O[C@H](CC(=O)N3CCN(C)CC3)CC[C@H]21`, the CPE inhibition is reported as 0.94% (inactive).
For `CN(C)C(=O)c1ccc(-c2ccc([C@H]3[C@@H](CO)N4C(=O)CN(C(=O)CC5CC5)C[C@@H]34)cc2)cc1`, the CPE inhibition was -1.06% (inactive).
In the case of `CCNC(=O)C[C@H]1CC[C@@H]2[C@H](COc3ccc(NC(=O)Nc4cccc(Cl)c4)cc3C(=O)N2C)O1`, the CPE inhibition is reported as 3% (inactive).
With `COc1ccc2c3c(n(C)c2c1)[C@@H](CO)N(C(=O)c1ccc(F)cc1)CC31CN(C(=O)c2ccc(F)cc2)C1` the CPE inhibition was 2.03% (inactive).
In the case of `O=C(C[C@@H]1C=C[C@H](NC(=O)CCN2CCCCC2)[C@H](CO)O1)NCc1ccc(Cl)c(Cl)c1`, the CPE inhibition is reported as 0.258% (inactive).
With `CN(C)CC(=O)N1CC2(C1)[C@H](c1ccccc1)[C@H](CO)N2C(=O)C1CC1` the CPE inhibition was 24.3% (active).
For `COc1cccc(S(=O)(=O)N[C@H]2C=C[C@@H](CC(=O)NCc3ccccc3)O[C@@H]2CO)c1`, the CPE inhibition was -4.65% (inactive).
With `COc1ccccc1-c1ccc2n(c1=O)C[C@H]1[C@H](CO)[C@@H](C(=O)N[C@@H](C)c3ccccc3)[C@@H]2N1C` the CPE inhibition was -8.56% (inactive).
